Test results taken from publication PMC4336329 (PLoS ONE, 2015).
The campaign covered roughly 310,000 compounds. About 14,000 (4.5%) showed an effect of 50% or more. Effects have a minus sign here. The sample holds strong results, similar compounds and a random draw of the others, so the mix is not that of the screen.

What follows are molecules tested against human ether-à-go-go-related gene (hERG) potassium channel (human, UniProt Q12809) (assay: primary screen, population patch clamp on CHO cells stably expressing hERG; higher = less effect of the substance).
Sequence of human ether-à-go-go-related gene (hERG) potassium channel (Q12809 whole entry, looked up): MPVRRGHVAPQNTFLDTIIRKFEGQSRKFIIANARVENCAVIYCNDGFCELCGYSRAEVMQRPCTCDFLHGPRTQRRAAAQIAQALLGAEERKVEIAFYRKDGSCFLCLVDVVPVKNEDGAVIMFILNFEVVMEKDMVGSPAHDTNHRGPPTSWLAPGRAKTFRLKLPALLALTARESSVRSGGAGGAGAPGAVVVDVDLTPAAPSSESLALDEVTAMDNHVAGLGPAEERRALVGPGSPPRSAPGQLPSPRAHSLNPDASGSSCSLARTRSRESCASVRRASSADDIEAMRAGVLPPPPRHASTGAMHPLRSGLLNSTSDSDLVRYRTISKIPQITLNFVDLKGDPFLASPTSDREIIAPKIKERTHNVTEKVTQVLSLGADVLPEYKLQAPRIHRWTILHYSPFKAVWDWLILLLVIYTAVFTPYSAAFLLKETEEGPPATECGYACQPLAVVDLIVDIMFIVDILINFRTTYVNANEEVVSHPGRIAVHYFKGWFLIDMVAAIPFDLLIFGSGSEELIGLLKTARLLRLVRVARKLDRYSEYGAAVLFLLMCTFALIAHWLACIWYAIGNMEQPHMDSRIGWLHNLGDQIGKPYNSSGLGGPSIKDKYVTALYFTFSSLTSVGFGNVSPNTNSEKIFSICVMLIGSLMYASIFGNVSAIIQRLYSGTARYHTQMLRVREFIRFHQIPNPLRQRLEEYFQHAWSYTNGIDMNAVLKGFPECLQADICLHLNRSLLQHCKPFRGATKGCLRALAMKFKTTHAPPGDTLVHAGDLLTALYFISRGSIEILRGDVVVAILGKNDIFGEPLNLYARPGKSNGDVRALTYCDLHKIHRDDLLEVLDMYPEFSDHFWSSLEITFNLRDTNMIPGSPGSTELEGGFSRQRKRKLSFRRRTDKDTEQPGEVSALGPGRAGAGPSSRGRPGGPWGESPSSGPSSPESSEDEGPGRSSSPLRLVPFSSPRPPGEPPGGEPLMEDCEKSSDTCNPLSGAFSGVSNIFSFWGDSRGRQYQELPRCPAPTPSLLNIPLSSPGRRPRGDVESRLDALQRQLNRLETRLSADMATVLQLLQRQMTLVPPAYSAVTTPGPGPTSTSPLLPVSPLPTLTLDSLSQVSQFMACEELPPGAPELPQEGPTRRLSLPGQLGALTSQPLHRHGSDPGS
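Further: peak tail current of the secondary pulse compared with the same well before compound.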

| SMILES | hERG current change (%, negative = inhibition) at 10uM |
| --- | --- |
| OCCC1CN(Cc2cnc(-c3ccc(Cl)cc3)nc2)CCN1C1CCCCC1 (centres unmarked) | -73.6% |
| COCCOC(=O)c1c(C)n(C)c2ccc(OC(=O)c3ccco3)cc12 | -2.37% |
| Cc1ccc(CN2CCN(/N=C/c3ccc(C)s3)CC2)c(C)c1 | -5.96% |
| COc1cc(CNC(C)(C)CO)cc(Br)c1OCc1ccc(Cl)cc1.Cl | -45.7% |
| Cc1nnc(-c2cnn(-c3ccccc3)c2N)n1Cc1ccccc1 | -1.94% |
| COc1ccc(OCC(=O)N2CCN(S(=O)(=O)c3ccccc3[N+](=O)[O-])CC2)cc1 | -31.2% |
| COc1ccc(CNC(=O)c2ccc(N3CCC4(CC3)CC(c3ccc(Cl)cc3)=NO4)c([N+](=O)[O-])c2)cc1 | 9.12% |
| CCOc1ccccc1-c1nnc(SCC(=O)NC2(C#N)CCCC2)o1 | -19.2% |
| O=C(Cn1c(=O)c2sccc2n(Cc2ccc([N+](=O)[O-])cc2)c1=O)NCCc1ccccc1 | -49% |
| COc1ccc(OC)c(CN2CCN(C(=O)c3cccc(S(=O)(=O)Nc4ccccc4OC)c3)CC2)c1 | -38.2% |
| O=C(CSc1nnc2scc(-c3ccccc3)n12)NCc1ccc2c(c1)OCO2 | -21.1% |
| CCOc1ccc(CNCc2ccccc2Cl)cc1.Cl | -55.3% |
| CCOC(=O)C1(Cc2ccccc2C(F)(F)F)CCN(CCCn2cccn2)CC1 | -82.1% |
| Cc1[nH]c2ccccc2c1C(=O)NS(=O)(=O)Nc1ccccc1 | 9.15% |
| CC(=O)Nc1ccccc1NC(=O)C/C(C)=N/NC(=O)C(=O)N1CCCCC1 | -13.3% |
| COc1cc(CCCN2C(=S)NC[C@H]2Cc2ccc(O)cc2)cc(OC)c1OC | -16.4% |
| COc1cc(NC(=O)CN2CCN(Cc3ccc4c(c3)OCO4)CC2)cc(OC)c1.O=C(O)C(=O)O | -47% |
| CCn1c(COc2ccc(=O)n(-c3ccccc3)n2)nnc1SCc1ccc(OC)cc1 | -67.7% |
| CC1CCN(CC(=O)Nc2ccc(N3CCCCCC3)cc2)CC1.O=C(O)C(=O)O | -14.1% |
| Cn1c(SCC(=O)NC2CCCC2)nnc1-c1ccncc1 | 33.9% |
| CCOC(=O)c1cc2c(s1)-c1c(C)cccc1OC2 | 7.36% |
| C=CCOc1ccc(-c2nc3c(c(=O)[nH]c(=O)n3CCC)n2CCCC)cc1 | -5.34% |
| CCCc1nc(Nc2nc3ccccc3o2)nc(C)c1C(=O)OCC | -18.3% |

| SMILES | hERG current change (%, negative = inhibition) at 10uM |
| --- | --- |
| Cc1ccc(C(=O)C(C)OC(=O)CCN=C2NS(=O)(=O)c3ccccc32)cc1 (centres unmarked) | 6.4% |
| COc1ccccc1Nc1nnc(SCc2cc(=O)n3ccsc3n2)s1 | -8.42% |
| Cc1ccc(-c2nnn(CC(=O)N(Cc3ccc(F)cc3)C(C(=O)NC3CCCC3)c3ccncc3)n2)o1 (centres unmarked) | -12.4% |
| O=C1Oc2ccccc2C(=O)/C1=C/N1CCN(c2ccccc2F)CC1 | -0.353% |
| CCOc1ccccc1C(=O)NCc1ccc2c(c1)OCO2 | -12.1% |
| CN1CCN(c2ccc(NC(=O)c3ccc(-c4ccc(Cl)cc4)o3)cc2)CC1 | 11.5% |
| O=C(NCc1ccccc1Cl)c1cccc(NC(=O)c2ccccc2)c1 | -8.78% |
| CN(C)/C=C1\NC(=S)N(c2ccccc2)C1=O | 28.4% |
| Cn1c(=O)n(C)c2cc(C(=O)c3ccccc3)ccc21 | -1.74% |
| CCOCC(=O)Nc1cc([N+](=O)[O-])ccc1C | -2.36% |
| Cc1cnc(C)c(N2CCN(C(=O)C3CCC(=O)N(CCc4cccc(F)c4)C3)CC2)n1 (centres unmarked) | -53.9% |
| Br.N=c1n(CCN2CCCCC2)c2ccccc2n1CC(=O)c1cccs1 | -25.2% |
| CCC(=O)OC1(C)C(=O)C=C2C=C(CCCCNC(=O)OC(C)(C)C)OC=C2C1=O (centres unmarked) | 6.58% |
| Clc1ccc(C2CC(c3ccccc3)Nc3ncnn32)cc1 (centres unmarked) | -64.4% |
| O=C1Nc2ccccc2/C1=C/c1cnc(-c2ccccc2)[nH]1 | 26.2% |
| Br.Cc1ccc(Nc2nc(-c3c(C)nc4ccccn34)cs2)cc1 | -62.7% |
| CNCc1c(OCc2ccc(F)cc2)ccc2ccccc12.Cl | -49.1% |
| O=C(CSc1nc(CCC2CCCC2)nc2ccccc12)NCc1ccc2c(c1)OCO2 | 15% |
| O=CN1CCN(C(=O)Cc2ccc([N+](=O)[O-])cc2)CC1 | -25.6% |
| COc1cc(/C=N/Nc2nc(=O)[nH]nc2C)ccc1O | 4.93% |
| CCOC(=O)C1(Cc2cccc(OC)c2)CCN(Cc2ccon2)CC1 | 1.68% |
| O=C(c1ccco1)N1CCN(C(=S)Nc2ccc(F)c(Cl)c2)CC1 | -71.9% |
| CC(=O)Oc1ccccc1N(C(C)=O)S(=O)(=O)c1ccc2ccccc2c1 | 7.06% |

| SMILES | hERG current change (%, negative = inhibition) at 10uM |
| --- | --- |
| CC1(C)Cc2cccc(OCC(=O)NCc3ccccc3F)c2O1 | -5.79% |
| CCOc1ccc(OCC)c(NC(=O)CN2CCN(c3cc(C)ccc3C)CC2)c1.Cl | -9.35% |
| CC1(c2nnc(-c3ccc(Cl)cc3)o2)CC(c2cccc(Cl)c2)=NO1 (centres unmarked) | 13.7% |
| CSc1cccc(N2CC(C(=O)NCCC3=CCCCC3)CC2=O)c1 (centres unmarked) | 14.1% |
| COc1cccc(C(=O)NCCSCc2c(F)cccc2Cl)c1 | -29% |
| CC1(C)CC(=O)C(CC2=C(N)CC(C)(C)CC2=O)=C(N)C1 | 4.6% |
| O=S(=O)(c1ccccc1F)N1CCN(CCc2ccccc2)CC1 | -5.81% |
| COc1ccc(C(=O)N2CCN(C(=O)c3ccncc3)CC2)cc1 | 12.4% |
| S=C(NC1CCCC1)N1CCN(c2ncccn2)CC1 | -19.3% |
| Cc1ccc(C2(c3ccccc3)NC(=O)N(CC(=O)N(C)C3CCS(=O)(=O)C3)C2=O)cc1C (centres unmarked) | -22% |
| O=C(c1cnn(-c2ccccc2)c1-n1cccc1)N1CCN(C2CCCCC2)CC1 | -67.2% |
| CCc1nccn1CCC(=O)NC1CC(C)(C)Cc2c1cnn2-c1ccc(C)cc1 (centres unmarked) | -22.1% |
| Cc1ccc(-n2cnc3ncnc(-c4ccccc4)c32)cc1 | -6.83% |
| CC1(C)CC(=O)C2=C(C1)N(c1ccccc1)C(=O)CC2c1ccsc1 (centres unmarked) | -14.4% |
| Cc1ccccc1NC(=O)CSc1nnc(-c2ccco2)c(-c2ccco2)n1 | -53.9% |
| O=C1N(Cc2cccc(Cl)c2)C[C@@H]2C[C@@H](c3ccc4nonc4c3)N3CCC[C@@]123 | -55.1% |
| Cc1ccc2c(CC(=O)OCc3nc(N)nc(Nc4ccccc4C)n3)coc2c1 | 5.79% |
| COc1ccc(-n2cc(CNCCc3ncc(C)[nH]3)c(-c3ccccc3Cl)n2)cc1 | -63.6% |
| CCOc1ccc(C(=O)Nc2cccc(-n3cnnn3)c2)cc1OCC | -40.4% |
| CCn1c(COc2ccc3c(c2)CCCC3)nnc1SCC(=O)Nc1ccc(C(=O)OC)cc1 | 5.43% |
| COc1ccc(NC(=O)CN(C)C(=O)CSCC(=O)Nc2ccc(C)cc2)cc1 | -0.753% |
| COc1cccc(CNC(=O)C2=Cc3cccc(OC)c3OC2)c1 | 4.36% |
| CSc1nccc(-c2nn(-c3ccc(C)cc3)ccc2=O)n1 | -15% |

| SMILES | hERG current change (%, negative = inhibition) at 10uM |
| --- | --- |
| CC1(C)Cc2c(cnn2-c2ccccc2)C(NC(=O)CCc2ccncc2)C1 (centres unmarked) | -68.8% |
| O[C@@H]1CN(Cc2ccc(-n3cccn3)cc2)CC[C@H]1N1CCN(c2ccccc2F)CC1 | -67.5% |
| FC(F)(F)c1cccc(N2CCN(c3ccc4nnc(-c5ccccc5)n4n3)CC2)c1 | -4.4% |
| Cn1cnnc1SCc1ccccc1[N+](=O)[O-] | 13.7% |
| CCOc1ccc(NC(=O)C2CC(=O)OC2c2ccccc2)cc1 (centres unmarked) | 6.5% |
| O=C(CCCC(=O)N(CC(=O)NC1CCCCC1)c1ccc(F)cc1)Nc1ccccn1 | 7.12% |
| O=c1c2[nH]c3ccccc3c2ncn1CCN1CCNCC1 | 4.97% |
| CCOC(=O)CCNC(=O)N1CCC(CCOc2ccccc2)(C(=O)OCC)CC1 | -16.1% |
| CCCCn1c(SCC(=O)NC2CCCC2)nc2ccccc2c1=O | -4.43% |
| CC1CCCN(C(=O)CSc2nnc(-c3cccnc3)n2C2CCCCC2)C1 (centres unmarked) | -13.4% |
| CCOC(=O)C(NC(=O)c1cccnc1)(Nc1cccc(C)n1)C(F)(F)F (centres unmarked) | 1.24% |
| CCN(CC(=O)NCc1cccs1)C(=O)c1ccccc1F | 9.12% |
| NC(=O)N/N=C/c1cn(-c2ccccc2)nc1-c1ccccc1 | -6.63% |
| COC(=O)c1cc(C(=O)N2CCOCC2)cc([N+](=O)[O-])c1 | 21.7% |
| COc1ccc(OCC(=O)Nc2ccccc2C(=O)N2CCCC2)cc1 | -7.38% |
| CC(=O)c1ccccc1OCC(O)CN1CCN(CCN2C(=O)c3cccc4cccc(c34)C2=O)CC1 (centres unmarked) | -73.3% |
| Cc1ccc2nc(N(CCN(C)C)C(=O)/C=C/c3cccs3)sc2c1.Cl | -40.3% |
| Cc1oc(-c2ccccc2)nc1CS(=O)CC(=O)O (centres unmarked) | 10.2% |
| O=C1N/C(=C/c2ccc(N3CCOCC3)cc2)C(=O)N1Cc1ccc(F)cc1 | 22.1% |
| CCn1ccnc1CN1CCCC(C(=O)c2cc(Cl)ccc2OC)C1 (centres unmarked) | -73.3% |
